# Legend:
# Test in all cases: DAPPL (digital affinity profiling via proximity ligation, sequencing); 10 mM Tris-HCl pH 7.5, 50 mM NaCl, 1 mM DTT, 4% glycerol, room temperature, 30 min; GST-TFs on glutathione beads, 16-mer random dsDNA library, 0.1% formaldehyde crosslink after washing; high values mean tight binding
# [1] = molecular target: T1, FLI1 (Homo sapiens, UniProt Q01543 1-452); conditions: protein: recombinant; tags: N-terminal GST; dsDNA, one strand shown
# T1 sequence: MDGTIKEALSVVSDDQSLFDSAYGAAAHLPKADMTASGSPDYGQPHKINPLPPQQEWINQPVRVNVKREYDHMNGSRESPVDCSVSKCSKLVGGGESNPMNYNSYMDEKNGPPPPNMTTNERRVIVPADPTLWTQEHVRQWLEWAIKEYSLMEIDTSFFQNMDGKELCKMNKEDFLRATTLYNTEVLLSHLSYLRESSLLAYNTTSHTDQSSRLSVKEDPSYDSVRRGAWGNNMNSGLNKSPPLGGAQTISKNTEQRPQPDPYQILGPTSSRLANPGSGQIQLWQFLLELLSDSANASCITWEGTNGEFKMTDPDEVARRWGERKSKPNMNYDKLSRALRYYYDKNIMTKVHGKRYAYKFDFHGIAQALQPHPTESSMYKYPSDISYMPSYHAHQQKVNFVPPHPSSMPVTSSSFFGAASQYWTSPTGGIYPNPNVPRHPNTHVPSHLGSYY
# Procedure, shortened: (§1)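 Pools of DNA-barcoded human transcription factors, expressed in yeast as GST fusions on glutathione beads and combined with a tag-only sample, were incubated with 200 nmole of a 16-mer random double-stranded DNA library. Incubation took 30 min at room temperature in Tris/NaCl/DTT/glycerol buffer and was followed by washing, 0.1% formaldehyde crosslinking, proximity ligation (BsaI/T4 ligase, 1 h, 37 °C), PCR amplification and sequencing on an Illumina NextSeq500. Binding signal is the ratio of a hexamer's read frequency for a factor to its frequency for the tag-only sample.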
# [2] = molecular target: T2, ELK1 (Homo sapiens, UniProt P19419 1-428); conditions: protein: recombinant; tags: N-terminal GST; dsDNA, one strand shown
# T2 sequence: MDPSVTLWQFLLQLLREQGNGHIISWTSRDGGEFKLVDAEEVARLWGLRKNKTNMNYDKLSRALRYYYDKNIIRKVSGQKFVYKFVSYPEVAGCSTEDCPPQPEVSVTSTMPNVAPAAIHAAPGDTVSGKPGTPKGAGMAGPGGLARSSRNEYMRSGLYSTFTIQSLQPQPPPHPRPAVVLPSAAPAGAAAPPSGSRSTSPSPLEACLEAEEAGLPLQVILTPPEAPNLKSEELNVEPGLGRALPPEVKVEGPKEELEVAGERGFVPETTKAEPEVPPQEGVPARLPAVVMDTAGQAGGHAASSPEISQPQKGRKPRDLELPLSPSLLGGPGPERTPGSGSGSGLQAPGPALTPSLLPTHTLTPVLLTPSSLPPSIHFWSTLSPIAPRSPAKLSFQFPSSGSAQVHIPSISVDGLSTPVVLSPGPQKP
# Procedure, shortened: as §1
# [3] = molecular target: T3, GABPA (Homo sapiens, UniProt Q06546 1-454); conditions: protein: recombinant; tags: N-terminal GST; dsDNA, one strand shown
# T3 sequence: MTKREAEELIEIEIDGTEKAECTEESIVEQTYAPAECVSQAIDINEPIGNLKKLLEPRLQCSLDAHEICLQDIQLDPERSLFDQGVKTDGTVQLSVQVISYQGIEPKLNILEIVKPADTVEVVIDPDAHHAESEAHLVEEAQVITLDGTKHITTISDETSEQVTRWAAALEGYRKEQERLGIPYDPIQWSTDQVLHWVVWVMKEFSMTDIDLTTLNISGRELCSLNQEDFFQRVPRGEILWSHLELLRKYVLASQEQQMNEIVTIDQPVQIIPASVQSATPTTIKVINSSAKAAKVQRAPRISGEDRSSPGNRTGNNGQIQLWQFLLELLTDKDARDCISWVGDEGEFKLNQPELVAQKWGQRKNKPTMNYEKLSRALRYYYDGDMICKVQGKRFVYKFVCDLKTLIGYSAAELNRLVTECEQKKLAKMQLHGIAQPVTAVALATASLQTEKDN
# Procedure, shortened: as §1
# [4] = molecular target: T4, ERG (Homo sapiens, UniProt P11308 1-479); conditions: protein: recombinant; tags: N-terminal GST; dsDNA, one strand shown
# T4 sequence: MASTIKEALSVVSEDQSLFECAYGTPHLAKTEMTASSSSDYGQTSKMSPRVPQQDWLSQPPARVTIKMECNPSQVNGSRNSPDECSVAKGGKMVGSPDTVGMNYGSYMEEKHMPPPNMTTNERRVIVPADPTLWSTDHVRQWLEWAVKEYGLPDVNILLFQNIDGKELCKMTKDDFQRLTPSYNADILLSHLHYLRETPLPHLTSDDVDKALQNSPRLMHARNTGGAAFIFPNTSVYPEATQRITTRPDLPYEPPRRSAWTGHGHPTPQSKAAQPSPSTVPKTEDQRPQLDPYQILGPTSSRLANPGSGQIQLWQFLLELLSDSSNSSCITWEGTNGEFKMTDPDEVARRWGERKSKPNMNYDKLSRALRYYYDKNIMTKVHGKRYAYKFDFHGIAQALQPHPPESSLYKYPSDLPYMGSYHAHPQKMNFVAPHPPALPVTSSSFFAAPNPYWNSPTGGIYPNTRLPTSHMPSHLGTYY
# Procedure, shortened: as §1
# [5] = molecular target: ELF1 (Homo sapiens, UniProt P32519 1-619); conditions: protein: recombinant; tags: N-terminal GST; dsDNA, one strand shown
# Sequence of ELF1 (P32519 whole entry): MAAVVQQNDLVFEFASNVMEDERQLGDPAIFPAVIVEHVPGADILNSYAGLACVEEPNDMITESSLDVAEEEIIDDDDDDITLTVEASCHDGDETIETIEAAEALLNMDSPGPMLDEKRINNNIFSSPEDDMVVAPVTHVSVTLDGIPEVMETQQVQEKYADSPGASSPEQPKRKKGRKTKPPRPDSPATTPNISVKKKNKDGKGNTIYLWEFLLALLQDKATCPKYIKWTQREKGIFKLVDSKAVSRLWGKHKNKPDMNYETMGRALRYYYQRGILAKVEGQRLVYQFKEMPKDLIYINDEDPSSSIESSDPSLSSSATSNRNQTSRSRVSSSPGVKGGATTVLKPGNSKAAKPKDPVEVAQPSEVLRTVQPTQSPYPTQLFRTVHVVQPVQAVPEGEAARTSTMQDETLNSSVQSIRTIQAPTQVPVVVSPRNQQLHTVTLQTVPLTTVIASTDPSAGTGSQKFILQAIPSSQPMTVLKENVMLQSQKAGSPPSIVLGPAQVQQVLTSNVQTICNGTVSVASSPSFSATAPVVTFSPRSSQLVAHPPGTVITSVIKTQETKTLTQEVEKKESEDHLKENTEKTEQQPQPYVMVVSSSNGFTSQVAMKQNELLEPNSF
# Procedure, shortened: as §1
# [6] = molecular target: T5, EHF (Homo sapiens, UniProt Q9NZC4 1-300); conditions: protein: recombinant; tags: N-terminal GST; dsDNA, one strand shown
# T5 sequence: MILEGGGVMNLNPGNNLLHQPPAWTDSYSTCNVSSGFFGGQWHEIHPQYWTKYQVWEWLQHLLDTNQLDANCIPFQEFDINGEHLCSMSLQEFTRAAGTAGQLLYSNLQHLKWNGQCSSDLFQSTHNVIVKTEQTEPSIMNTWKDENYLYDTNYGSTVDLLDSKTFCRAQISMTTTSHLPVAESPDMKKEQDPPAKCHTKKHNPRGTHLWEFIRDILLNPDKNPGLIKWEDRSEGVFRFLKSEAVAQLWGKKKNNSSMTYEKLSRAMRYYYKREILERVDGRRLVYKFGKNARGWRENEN
# Procedure, shortened: as §1
# [7] = molecular target: SPI1 (Homo sapiens, UniProt P17947 1-270); conditions: protein: recombinant; tags: N-terminal GST; dsDNA, one strand shown
# Procedure, shortened: as §1
# [8] = molecular target: SPIB (Homo sapiens, UniProt Q01892 1-262); conditions: protein: recombinant; tags: N-terminal GST; dsDNA, one strand shown
# Sequence of SPIB (Q01892 whole entry): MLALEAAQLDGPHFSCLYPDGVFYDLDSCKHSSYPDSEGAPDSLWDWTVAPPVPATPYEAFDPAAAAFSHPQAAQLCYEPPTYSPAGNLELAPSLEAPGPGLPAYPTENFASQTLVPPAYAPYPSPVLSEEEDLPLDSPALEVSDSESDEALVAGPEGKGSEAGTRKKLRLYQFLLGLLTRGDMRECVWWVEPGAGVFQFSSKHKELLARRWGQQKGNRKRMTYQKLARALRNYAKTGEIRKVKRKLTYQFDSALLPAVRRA
# Procedure, shortened: as §1
# [9] = molecular target: T6, ELK3 (Homo sapiens, UniProt P41970 1-407); conditions: protein: recombinant; tags: N-terminal GST; dsDNA, one strand shown
# T6 sequence: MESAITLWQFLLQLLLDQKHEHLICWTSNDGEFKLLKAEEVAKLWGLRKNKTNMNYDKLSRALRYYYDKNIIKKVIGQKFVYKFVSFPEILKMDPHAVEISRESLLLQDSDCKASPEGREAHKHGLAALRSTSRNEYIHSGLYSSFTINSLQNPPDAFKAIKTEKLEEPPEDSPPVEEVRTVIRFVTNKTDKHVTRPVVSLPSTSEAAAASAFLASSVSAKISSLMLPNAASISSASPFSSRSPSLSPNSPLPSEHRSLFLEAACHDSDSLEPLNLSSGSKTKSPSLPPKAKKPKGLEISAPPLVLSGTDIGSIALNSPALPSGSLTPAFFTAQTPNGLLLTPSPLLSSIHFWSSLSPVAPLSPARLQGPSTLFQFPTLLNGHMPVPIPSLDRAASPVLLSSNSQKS
# Procedure, shortened: as §1
# [10] = molecular target: T7, FEV (Homo sapiens, UniProt Q99581 1-238); conditions: protein: recombinant; tags: N-terminal GST; dsDNA, one strand shown
# T7 sequence: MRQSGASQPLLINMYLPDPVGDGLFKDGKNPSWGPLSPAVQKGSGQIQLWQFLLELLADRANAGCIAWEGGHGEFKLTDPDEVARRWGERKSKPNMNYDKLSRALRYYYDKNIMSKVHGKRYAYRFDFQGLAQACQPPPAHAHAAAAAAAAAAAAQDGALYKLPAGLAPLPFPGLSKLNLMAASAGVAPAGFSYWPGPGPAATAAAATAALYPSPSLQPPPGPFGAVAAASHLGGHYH
# Procedure, shortened: as §1
# [11] = molecular target: ETV5 (Homo sapiens, UniProt P41161 1-510); conditions: protein: recombinant; tags: N-terminal GST; dsDNA, one strand shown
# Sequence of ETV5 (P41161 whole entry): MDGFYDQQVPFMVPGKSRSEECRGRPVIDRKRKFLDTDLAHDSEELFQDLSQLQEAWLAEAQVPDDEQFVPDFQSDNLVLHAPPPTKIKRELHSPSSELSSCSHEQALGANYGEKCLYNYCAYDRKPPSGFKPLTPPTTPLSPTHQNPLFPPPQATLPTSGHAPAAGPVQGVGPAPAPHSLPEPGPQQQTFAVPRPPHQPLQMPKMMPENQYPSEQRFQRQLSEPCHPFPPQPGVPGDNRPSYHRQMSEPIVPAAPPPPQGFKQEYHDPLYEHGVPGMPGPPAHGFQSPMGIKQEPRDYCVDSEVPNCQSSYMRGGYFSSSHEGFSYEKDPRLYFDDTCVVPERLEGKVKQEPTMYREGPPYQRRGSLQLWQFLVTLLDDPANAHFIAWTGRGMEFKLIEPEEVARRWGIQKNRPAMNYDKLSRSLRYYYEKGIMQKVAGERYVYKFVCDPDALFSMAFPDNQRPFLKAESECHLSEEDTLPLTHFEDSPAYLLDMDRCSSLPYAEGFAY
# Procedure, shortened: as §1
# [12] = molecular target: HSF1 (Homo sapiens, UniProt Q00613 1-529); conditions: protein: recombinant; tags: N-terminal GST; chain copies: 3; dsDNA, one strand shown
# Sequence of HSF1 (Q00613 whole entry): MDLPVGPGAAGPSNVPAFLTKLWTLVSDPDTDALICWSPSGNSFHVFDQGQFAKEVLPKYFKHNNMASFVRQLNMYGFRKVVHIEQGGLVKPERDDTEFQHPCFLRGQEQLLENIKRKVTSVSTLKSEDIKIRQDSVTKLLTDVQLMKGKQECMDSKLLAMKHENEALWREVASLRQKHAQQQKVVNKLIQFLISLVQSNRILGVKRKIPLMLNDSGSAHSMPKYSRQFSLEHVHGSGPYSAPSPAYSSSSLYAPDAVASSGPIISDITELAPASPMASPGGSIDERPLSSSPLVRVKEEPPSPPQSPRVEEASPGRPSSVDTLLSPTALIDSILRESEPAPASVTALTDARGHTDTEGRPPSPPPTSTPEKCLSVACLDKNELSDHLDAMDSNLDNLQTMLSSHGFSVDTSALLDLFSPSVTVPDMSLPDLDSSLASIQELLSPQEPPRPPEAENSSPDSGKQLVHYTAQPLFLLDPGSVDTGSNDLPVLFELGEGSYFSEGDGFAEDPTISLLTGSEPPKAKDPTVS
# Procedure, shortened: as §1
# [13] = molecular target: T8, SPIC (Homo sapiens, UniProt Q8N5J4 1-248); conditions: protein: recombinant; tags: N-terminal GST; dsDNA, one strand shown
# T8 sequence: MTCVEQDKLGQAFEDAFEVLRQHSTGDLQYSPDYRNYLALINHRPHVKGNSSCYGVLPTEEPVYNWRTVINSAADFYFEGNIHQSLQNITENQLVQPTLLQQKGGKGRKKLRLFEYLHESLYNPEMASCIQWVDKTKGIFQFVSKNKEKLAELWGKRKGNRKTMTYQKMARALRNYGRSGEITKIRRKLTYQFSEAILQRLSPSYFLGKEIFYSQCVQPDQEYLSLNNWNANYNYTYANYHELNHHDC
# Procedure, shortened: as §1
# [14] = molecular target: ELF4 (Homo sapiens, UniProt Q99607 1-663); conditions: protein: recombinant; tags: N-terminal GST; dsDNA, one strand shown
# Sequence of ELF4 (Q99607 whole entry): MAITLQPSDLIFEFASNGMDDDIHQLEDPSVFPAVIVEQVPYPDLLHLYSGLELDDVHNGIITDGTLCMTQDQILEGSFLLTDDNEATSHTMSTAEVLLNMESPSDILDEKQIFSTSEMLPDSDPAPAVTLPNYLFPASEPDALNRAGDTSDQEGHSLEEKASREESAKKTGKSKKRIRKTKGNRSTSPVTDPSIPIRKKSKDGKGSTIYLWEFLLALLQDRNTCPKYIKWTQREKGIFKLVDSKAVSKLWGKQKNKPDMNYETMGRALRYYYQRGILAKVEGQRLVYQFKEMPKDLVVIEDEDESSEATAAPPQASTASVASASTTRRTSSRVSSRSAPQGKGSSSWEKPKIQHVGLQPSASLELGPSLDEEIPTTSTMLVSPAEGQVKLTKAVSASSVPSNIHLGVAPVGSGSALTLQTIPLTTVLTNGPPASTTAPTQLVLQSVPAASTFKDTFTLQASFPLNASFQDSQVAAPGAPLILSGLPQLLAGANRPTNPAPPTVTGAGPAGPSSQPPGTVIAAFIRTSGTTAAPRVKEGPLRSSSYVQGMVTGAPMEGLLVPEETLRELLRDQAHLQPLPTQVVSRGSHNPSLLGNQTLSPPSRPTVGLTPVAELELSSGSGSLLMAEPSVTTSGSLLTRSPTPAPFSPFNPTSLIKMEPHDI
# Procedure, shortened: as §1
# [15] = molecular target: T9, ELK4 (Homo sapiens, UniProt P28324-2 1-405); conditions: protein: recombinant; tags: N-terminal GST; dsDNA, one strand shown
# T9 sequence: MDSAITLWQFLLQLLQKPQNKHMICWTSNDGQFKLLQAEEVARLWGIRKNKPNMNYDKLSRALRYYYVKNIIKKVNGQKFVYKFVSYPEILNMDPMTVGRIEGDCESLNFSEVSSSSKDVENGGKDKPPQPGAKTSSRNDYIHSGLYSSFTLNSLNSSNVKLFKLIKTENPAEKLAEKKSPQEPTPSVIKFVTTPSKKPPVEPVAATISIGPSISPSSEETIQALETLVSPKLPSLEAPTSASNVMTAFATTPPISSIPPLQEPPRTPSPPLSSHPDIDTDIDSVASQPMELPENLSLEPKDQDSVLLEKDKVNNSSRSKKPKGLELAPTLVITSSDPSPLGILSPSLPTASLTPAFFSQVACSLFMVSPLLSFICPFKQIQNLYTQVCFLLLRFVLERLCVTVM
# Procedure, shortened: as §1
# [16] = molecular target: T10, ETV2 (Homo sapiens, UniProt O00321 1-342); conditions: protein: recombinant; tags: N-terminal GST; dsDNA, one strand shown
# T10 sequence: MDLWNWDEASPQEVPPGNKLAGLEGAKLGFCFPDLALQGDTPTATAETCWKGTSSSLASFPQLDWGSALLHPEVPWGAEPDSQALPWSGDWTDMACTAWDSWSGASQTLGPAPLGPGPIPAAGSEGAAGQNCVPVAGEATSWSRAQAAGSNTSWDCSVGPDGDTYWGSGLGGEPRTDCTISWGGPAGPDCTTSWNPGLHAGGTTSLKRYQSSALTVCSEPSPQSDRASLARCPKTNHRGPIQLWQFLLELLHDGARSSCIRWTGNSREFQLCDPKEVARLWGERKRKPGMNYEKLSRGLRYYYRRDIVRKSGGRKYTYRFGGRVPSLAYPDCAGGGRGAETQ
# Procedure, shortened: as §1
# [17] = molecular target: T11, ELF3 (Homo sapiens, UniProt P78545 1-371); conditions: protein: recombinant; tags: N-terminal GST; dsDNA, one strand shown
# T11 sequence: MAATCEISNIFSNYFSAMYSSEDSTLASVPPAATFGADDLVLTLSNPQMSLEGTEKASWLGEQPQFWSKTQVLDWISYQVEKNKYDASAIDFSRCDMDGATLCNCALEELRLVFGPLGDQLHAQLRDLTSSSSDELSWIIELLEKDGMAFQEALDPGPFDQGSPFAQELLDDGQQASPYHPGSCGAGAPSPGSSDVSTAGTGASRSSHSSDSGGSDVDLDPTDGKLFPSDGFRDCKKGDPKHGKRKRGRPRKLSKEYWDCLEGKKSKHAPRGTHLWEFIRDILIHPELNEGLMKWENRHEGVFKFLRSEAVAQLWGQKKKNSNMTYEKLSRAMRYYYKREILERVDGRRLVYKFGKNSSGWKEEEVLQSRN
# Procedure, shortened: as §1
# [18] = molecular target: CRX (Homo sapiens, UniProt O43186 1-299); conditions: protein: recombinant; tags: N-terminal GST; dsDNA, one strand shown
# Sequence of CRX (O43186 whole entry): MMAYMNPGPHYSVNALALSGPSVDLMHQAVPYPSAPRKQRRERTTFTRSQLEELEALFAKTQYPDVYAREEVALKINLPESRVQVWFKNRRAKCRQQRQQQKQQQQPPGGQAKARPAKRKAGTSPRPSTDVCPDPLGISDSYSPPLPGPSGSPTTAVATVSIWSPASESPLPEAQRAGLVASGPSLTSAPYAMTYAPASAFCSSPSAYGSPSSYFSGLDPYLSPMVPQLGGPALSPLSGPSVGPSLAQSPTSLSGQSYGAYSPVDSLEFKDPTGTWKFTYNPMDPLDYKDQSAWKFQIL
# Procedure, shortened: as §1
# [19] = molecular target: ETV1 (Homo sapiens, UniProt P50549 1-477); conditions: protein: recombinant; tags: N-terminal GST; dsDNA, one strand shown
# Sequence of ETV1 (P50549 whole entry): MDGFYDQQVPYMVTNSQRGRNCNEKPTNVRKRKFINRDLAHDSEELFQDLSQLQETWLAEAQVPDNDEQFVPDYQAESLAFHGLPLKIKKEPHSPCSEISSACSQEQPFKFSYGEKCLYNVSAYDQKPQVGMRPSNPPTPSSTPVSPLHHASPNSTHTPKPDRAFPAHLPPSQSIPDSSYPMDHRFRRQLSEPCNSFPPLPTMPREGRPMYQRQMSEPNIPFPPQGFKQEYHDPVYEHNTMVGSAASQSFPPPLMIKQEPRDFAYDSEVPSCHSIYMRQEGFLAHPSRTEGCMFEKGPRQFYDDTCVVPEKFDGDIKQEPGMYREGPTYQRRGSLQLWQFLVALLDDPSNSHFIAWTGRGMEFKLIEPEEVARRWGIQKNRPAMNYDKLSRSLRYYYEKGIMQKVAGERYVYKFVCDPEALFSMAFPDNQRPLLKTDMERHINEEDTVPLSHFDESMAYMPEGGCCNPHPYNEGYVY
# Procedure, shortened: as §1
sequence,measurement,setting,value
TTAAAG,binding signal,[1],"1.17 fold enrichment (6-mer frequency, TF over GST control)"
same,binding signal,[2],"1.11 fold enrichment (6-mer frequency, TF over GST control)"
same,binding signal,[3],"1.26 fold enrichment (6-mer frequency, TF over GST control)"
same,binding signal,[4],"1.1 fold enrichment (6-mer frequency, TF over GST control)"
same,binding signal,[5],"1.19 fold enrichment (6-mer frequency, TF over GST control)"
same,binding signal,[6],"1.18 fold enrichment (6-mer frequency, TF over GST control)"
same,binding signal,[7],"1.12 fold enrichment (6-mer frequency, TF over GST control)"
same,binding signal,[8],"1.19 fold enrichment (6-mer frequency, TF over GST control)"
same,binding signal,[9],"1.09 fold enrichment (6-mer frequency, TF over GST control)"
same,binding signal,[10],"1.17 fold enrichment (6-mer frequency, TF over GST control)"
same,binding signal,[11],"1.15 fold enrichment (6-mer frequency, TF over GST control)"
same,binding signal,[12],"1.85 fold enrichment (6-mer frequency, TF over GST control)"
same,binding signal,[13],"1.17 fold enrichment (6-mer frequency, TF over GST control)"
same,binding signal,[14],"1.15 fold enrichment (6-mer frequency, TF over GST control)"
same,binding signal,[15],"1.18 fold enrichment (6-mer frequency, TF over GST control)"
same,binding signal,[16],"1.12 fold enrichment (6-mer frequency, TF over GST control)"
same,binding signal,[17],"1.26 fold enrichment (6-mer frequency, TF over GST control)"
same,binding signal,[18],"2.66 fold enrichment (6-mer frequency, TF over GST control)"
same,binding signal,[19],"1.15 fold enrichment (6-mer frequency, TF over GST control)"

# — paper PMC7862700, “An all-to-all approach to the identification of sequence-specific readers for epigenetic DNA modifications on cytosine”
